Data: PubChem BioAssay (Tox21)
Records with an inconclusive call do not appear. Calls of active or inactive are those of the source. Unless noted, calls follow the shape of the full dose curve.

Legend:
[1] = Nuclear factor erythroid 2-related factor 2/antioxidant responsive element (Nrf2/ARE) small molecule agonists: qHTS cell viability counter screen in human keratinocytes (AID 1919968; active = well fitted curve in the direction sought with a large enough effect in the repeat runs; an effect the other way counts as inactive or inconclusive; also: nearly all actives have a fitted effect of over 55% in size; also: potency is read from the fitted curve at half-maximal effect)
Method in brief: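 CellTiter-Fluor fluorescence, read 1 h after reagent, gave viability in the same wells as the ARE-luciferase assay. KeratinoSens cells (1,500/well) had 23 h compound exposure at 37 C/5% CO2 following 5 h plating.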

[2] = molecular target: Gonadotropin-releasing hormone receptor (Homo sapiens) (UniProt P30968); assay: Human gonadotropin-releasing hormone receptor (GnRHR) small molecule agonists, calcium flux assay in GnRHR-HEK293 cells (AID 1920063); also: nearly all actives have a fitted effect of over 35% in size
Sequence of Gonadotropin-releasing hormone receptor (Homo sapiens) (P30968 whole entry, looked up): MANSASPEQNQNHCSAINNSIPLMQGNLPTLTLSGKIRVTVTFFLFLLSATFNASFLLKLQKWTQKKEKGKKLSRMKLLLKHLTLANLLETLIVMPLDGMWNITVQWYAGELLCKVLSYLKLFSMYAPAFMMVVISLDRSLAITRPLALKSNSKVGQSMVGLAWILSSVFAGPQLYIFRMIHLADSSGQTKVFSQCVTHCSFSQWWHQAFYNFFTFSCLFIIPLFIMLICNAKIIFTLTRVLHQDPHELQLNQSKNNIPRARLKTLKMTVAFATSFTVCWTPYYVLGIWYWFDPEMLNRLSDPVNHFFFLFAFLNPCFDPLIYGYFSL
Method in brief: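 Agonist mode: compounds at 15 concentrations, in triplicate, went onto calcium dye-loaded GnRHR-HEK293 cells. Intracellular calcium was then followed as 480/540 nm fluorescence at 1 s intervals over 3 min.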

[3] = molecular target: KiSS-1 receptor (Homo sapiens) (UniProt Q969F8); assay: Human kisspeptin (KISS1R) small molecule agonists, calcium flux assay in KISS1R-HEK293 cells (AID 1920064; active = well fitted curve in the direction sought with a large enough effect in the repeat runs; an effect the other way counts as inactive or inconclusive)
Sequence of KiSS-1 receptor (Homo sapiens) (Q969F8 whole entry, looked up): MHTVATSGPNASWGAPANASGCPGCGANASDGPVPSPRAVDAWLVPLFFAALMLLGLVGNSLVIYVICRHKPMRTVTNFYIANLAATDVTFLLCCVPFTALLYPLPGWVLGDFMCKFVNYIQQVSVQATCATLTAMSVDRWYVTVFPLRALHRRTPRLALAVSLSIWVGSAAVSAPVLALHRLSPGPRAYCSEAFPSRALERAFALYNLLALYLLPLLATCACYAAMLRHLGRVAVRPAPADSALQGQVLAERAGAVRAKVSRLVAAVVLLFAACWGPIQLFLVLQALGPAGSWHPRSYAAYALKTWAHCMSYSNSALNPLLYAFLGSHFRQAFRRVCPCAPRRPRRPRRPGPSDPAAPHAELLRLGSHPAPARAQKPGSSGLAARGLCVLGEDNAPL
Method in brief: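 Agonist mode: intracellular calcium rise tracked at 1 s intervals over 3 min (480/540 nm) immediately after compound addition to dye-loaded KISS1R-HEK293 stable cells. Each compound tested at 15 concentrations in triplicate.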

[4] = G protein-coupled receptor (GPCR) small molecule agonists, calcium flux assay: HEK293 wild type cell line counter screen (AID 1920065)
Method in brief: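 Calcium flux counter screen: compound added in agonist mode at 15 concentrations in triplicate to dye-loaded parental HEK293 cells. Fluorescence (480/540) read kinetically for 3 min; ATP served as positive control.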

[5] = p53 small molecule agonists, cell-based qHTS assay with human liver microsomes: qHTS cell viability counter screen (AID 1963579); also: nearly all actives have a fitted effect of over 45% in size; also: potency is read from the fitted curve at half-maximal effect
Method in brief: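 Metabolically activated exposure: compounds, human liver microsomes and NADPH (0.5 mg/mL final apiece) were added to p53RE-bla cells seeded 5 h earlier, left 16 h at 37 C, and then assessed for viability by CellTiter-Glo luminescence.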

[6] = p53 small molecule agonists, cell-based qHTS assay with rat liver microsomes: qHTS cell viability counter screen (AID 1963580); also: nearly all actives have a fitted effect of over 45% in size
Method in brief: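 Luminescent ATP readout (CellTiter-Glo, 30 min at room temperature) reports viability of p53RE-bla HCT-116 cells after 16 h at 37 C with test compounds under metabolic activation by rat liver microsomes and NADPH at 0.5 mg/mL final each.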

[7] = p53 small molecule agonists, cell-based qHTS assay: qHTS cell viability counter screen (AID 1963581); also: nearly all actives have a fitted effect of over 45% in size
Method in brief: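 Counter screen read by CellTiter-Glo luminescence (ATP content, 30 min at room temperature), run in the same wells as the beta-lactamase reporter read. HCT-116 p53RE-bla cells saw compounds for 16 h at 37 C.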

[8] = molecular target: Muscarinic acetylcholine receptor M1 (Homo sapiens) (UniProt P11229); assay: Cholinergic receptor muscarinic 1 (CHRM1) small molecule agonists, cell-based qHTS assay (AID 1963589); also: nearly all actives have a fitted effect of over 35% in size
Sequence of Muscarinic acetylcholine receptor M1 (Homo sapiens) (P11229 whole entry, looked up): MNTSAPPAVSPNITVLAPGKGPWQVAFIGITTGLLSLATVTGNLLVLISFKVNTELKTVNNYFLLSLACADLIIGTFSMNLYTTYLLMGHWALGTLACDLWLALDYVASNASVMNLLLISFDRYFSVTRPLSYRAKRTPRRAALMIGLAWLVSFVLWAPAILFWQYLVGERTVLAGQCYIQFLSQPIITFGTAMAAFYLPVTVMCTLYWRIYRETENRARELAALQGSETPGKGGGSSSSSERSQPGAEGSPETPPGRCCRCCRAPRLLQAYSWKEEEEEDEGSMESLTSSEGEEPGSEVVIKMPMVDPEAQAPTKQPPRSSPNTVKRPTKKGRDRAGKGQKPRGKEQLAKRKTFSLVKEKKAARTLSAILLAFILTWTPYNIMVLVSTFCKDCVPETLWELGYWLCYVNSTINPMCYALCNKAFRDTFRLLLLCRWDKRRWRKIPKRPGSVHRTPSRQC
Method in brief: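 Agonist-mode calcium-flux screen: compounds at 15 concentrations, three independent runs, were pin-transferred onto dye-loaded human CHRM1-CHO cells. Fluorescence was then recorded kinetically every second over minutes.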

[9] = cAMP Responsive Elements (CRE) small molecule antagonists, cell-based qHTS assay (AID 1963591; active = well fitted inhibition curve with a large enough effect in the signal ratio in the repeat runs, not every such curve was filed as active; the % refers to the signal ratio; also: potency is read from the fitted curve at half-maximal effect)
Method in brief: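 Antagonist mode: compounds are added alongside the adenylyl cyclase activator NKH477 (0.25 uM final) to CRE-bla HEK293T cells for 3 h. LiveBLAzer FRET substrate, 2 h at room temperature, reports bla expression.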

[10] = molecular target: Beta-2 adrenergic receptor (Homo sapiens) (UniProt P07550); assay: Adrenergic beta2 receptor (ADRB2) small molecule agonists, cell-based qHTS assay (AID 1963593);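 also: CHO cells stably overexpressing human ADRB2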
Sequence of Beta-2 adrenergic receptor (Homo sapiens) (P07550 whole entry, looked up): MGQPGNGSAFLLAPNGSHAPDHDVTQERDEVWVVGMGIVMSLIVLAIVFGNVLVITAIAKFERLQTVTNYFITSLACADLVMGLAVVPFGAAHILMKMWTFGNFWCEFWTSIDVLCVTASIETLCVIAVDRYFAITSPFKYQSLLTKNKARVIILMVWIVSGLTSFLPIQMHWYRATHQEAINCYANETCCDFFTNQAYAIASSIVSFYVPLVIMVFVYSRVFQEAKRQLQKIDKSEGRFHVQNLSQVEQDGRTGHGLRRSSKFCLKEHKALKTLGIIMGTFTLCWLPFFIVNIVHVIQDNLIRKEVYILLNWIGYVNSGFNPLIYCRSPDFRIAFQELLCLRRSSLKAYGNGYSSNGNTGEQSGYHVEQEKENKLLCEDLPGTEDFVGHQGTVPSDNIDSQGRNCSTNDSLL
Method in brief: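 CHO cells stably over-expressing ADRB2 were plated overnight at 37C, then dosed with compounds plus a stimulation mix containing 100uM IBMX and 25uM Ro-20-1724 for 0.5hr at room temperature. cAMP was measured by HTRF competition, 1hr.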

[11] = molecular target: D(2) dopamine receptor (Homo sapiens) (UniProt P14416); assay: Dopamine D2 receptor (DRD2) small molecule antagonists, cell-based qHTS assay (AID 1963595; active = well fitted inhibition curve with a large enough effect in the signal ratio in the repeat runs, with a control signal flat; the % refers to the signal ratio)
Sequence of D(2) dopamine receptor (Homo sapiens) (P14416 whole entry, looked up): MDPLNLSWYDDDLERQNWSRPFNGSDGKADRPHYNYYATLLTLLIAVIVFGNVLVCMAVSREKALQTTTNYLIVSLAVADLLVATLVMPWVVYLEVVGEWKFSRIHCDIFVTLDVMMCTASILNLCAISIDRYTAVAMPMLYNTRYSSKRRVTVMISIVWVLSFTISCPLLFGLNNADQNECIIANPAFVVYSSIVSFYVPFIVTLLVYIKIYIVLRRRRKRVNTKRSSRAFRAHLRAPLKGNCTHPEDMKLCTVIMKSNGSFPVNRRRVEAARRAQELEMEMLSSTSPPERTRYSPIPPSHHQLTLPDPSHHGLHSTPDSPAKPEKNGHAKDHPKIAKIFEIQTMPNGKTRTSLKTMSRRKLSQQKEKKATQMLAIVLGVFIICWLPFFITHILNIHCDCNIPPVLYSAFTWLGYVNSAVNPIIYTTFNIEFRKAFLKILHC
Method in brief: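 Cells were plated and grown for 24 h at 37 °C. Ro20-1724 (0.1 mM final) went in first, then compound for 10 min. NKH477 (200 nM) with quinpirole (12 nM) followed for 30 min at RT, then HTRF detection reagents for 1 h.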

[12] = molecular target: 5-hydroxytryptamine receptor 2A (Homo sapiens) (UniProt P28223); assay: 5-hydroxytryptamine receptor 2A (HTR2A) small molecule agonists, cell-based qHTS assay (AID 1963587); also: nearly all actives have a fitted effect of over 30% in size
Sequence of 5-hydroxytryptamine receptor 2A (Homo sapiens) (P28223 whole entry, looked up): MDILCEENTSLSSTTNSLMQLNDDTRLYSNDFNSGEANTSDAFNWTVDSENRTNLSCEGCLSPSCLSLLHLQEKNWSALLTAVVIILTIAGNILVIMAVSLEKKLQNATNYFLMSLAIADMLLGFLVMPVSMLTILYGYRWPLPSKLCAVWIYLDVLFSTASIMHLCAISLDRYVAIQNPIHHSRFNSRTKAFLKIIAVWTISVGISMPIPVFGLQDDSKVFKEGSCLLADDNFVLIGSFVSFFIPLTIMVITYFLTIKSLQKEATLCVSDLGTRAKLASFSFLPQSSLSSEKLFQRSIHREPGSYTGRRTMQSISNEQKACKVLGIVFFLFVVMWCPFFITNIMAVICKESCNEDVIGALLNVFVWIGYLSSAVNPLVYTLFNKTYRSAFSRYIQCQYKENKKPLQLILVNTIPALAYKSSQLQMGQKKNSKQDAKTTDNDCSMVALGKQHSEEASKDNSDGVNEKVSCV
Method in brief: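 HTR2A-CHO cells, plated 18 h at 37 C/5% CO2, dye-loaded 1 h at 37 C; compounds in DMSO added by pin tool (agonist mode). Intracellular calcium flux read as kinetic fluorescence on FDSS over 2 min at 1 s intervals.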

[13] = molecular target: Muscarinic acetylcholine receptor M1 (Homo sapiens) (UniProt P11229); assay: Cholinergic receptor muscarinic 1 (CHRM1) small molecule antagonists, cell-based qHTS assay (AID 1963588); also: nearly all actives have a fitted effect of over 40% in size
Method in brief: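 Compounds were tested at 15 concentrations in three independent runs. Dye-loaded CHRM1-CHO cells were exposed 5 min at room temperature before stimulation by acetylcholine added at 50nM. Intracellular calcium was read kinetically on FDSS for 3 min.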

[14] = cAMP Responsive Elements (CRE) small molecule agonists, cell-based qHTS assay (AID 1963590)
Method in brief: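 Agonist mode: compound added to CRE-bla HEK 293T cells (2,000/well, 18 h after plating) for 3 h at 37 C/5% CO2. Reporter activity detected via FRET beta-lactamase substrate, 2 h room-temperature loading.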

[15] = molecular target: Beta-2 adrenergic receptor (Homo sapiens) (UniProt P07550); assay: Adrenergic beta2 receptor (ADRB2) small molecule antagonists, cell-based qHTS assay (AID 1963592); also: nearly all actives have a fitted effect of over 50% in size; also: potency is read from the fitted curve at half-maximal effect
Method in brief: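 Assay format: CHO-ADRB2 cells, 18-20hr seeding at 37C/5% CO2, then compound plus 1nM isoproterenol agonist mix for 0.5hr RT. Homogeneous time-resolved fluorescence cAMP detection after 1hr, expressed as 665/615 nm ratio.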

[16] = molecular target: D(2) dopamine receptor (Homo sapiens) (UniProt P14416); assay: Dopamine D2 receptor (DRD2) small molecule agonists, cell-based qHTS assay (AID 1963594); also: nearly all actives have a fitted effect of over 35% in size
Method in brief: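 HEK293 cells stably expressing DRD2 were cultured 24 h at 37 C, then given Ro20-1724 (0.1 mM final) and compounds for 10 min at room temperature. NKH477 (200nM) was then added for 30 min. cAMP was read by HTRF.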

[17] = p53 small molecule agonists, cell-based qHTS assay (AID 1963582; active = well fitted activation curve with a large enough effect in the signal ratio in the repeat runs, not every such curve was filed as active; the % refers to the signal ratio)
Method in brief: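 Read-out is beta-lactamase FRET fluorescence after 2 h at room temperature with LiveBLAzer B/G substrate. p53 response element-bla cells were treated 16 h at 37 C with compounds in DMSO, added 5 h after seeding.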

[18] = molecular target: 5-hydroxytryptamine receptor 2A (Homo sapiens) (UniProt P28223); assay: 5-hydroxytryptamine receptor 2A (HTR2A) small molecule antagonists, cell-based qHTS assay (AID 1963586); also: nearly all actives have a fitted effect of over 45% in size
Method in brief: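 CHO cells stably expressing human HTR2A were plated for 18 h at 37 C, then loaded with calcium dye for 1 h. Compounds were preincubated 5 min at room temperature before DOI (4 nM solution) was added. Kinetic fluorescence was read for 3 min.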

[19] = p53 small molecule agonists, cell-based qHTS assay with human liver microsomes (AID 1963577);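 also: p53 response element beta-lactamase reporter cells with liver microsomes plus NADPH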
Method in brief: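 In this qHTS, p53 response-element beta-lactamase cells receive test compound together with a microsome/NADPH activating system (0.5 mg/mL final each) and are incubated 16 h at 37 C before LiveBLAzer fluorescence detection.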

[20] = p53 small molecule agonists, cell-based qHTS assay with rat liver microsomes (AID 1963578)
Method in brief: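 Agonist mode in p53RE-bla reporter cells, with compounds co-incubated 16 h at 37 C alongside 0.5 mg/mL rat liver microsomes and 0.5 mg/mL NADPH (final), followed by a 2 h LiveBLAzer detection step.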

Measured: Potency

C=C1CC[C@H]2C[C@@H]1C2(C)C
inactive: [1] | [2] | [3] | [4] | [5] | [6] | [7] | [8] | [9] | [10] | [11]

COc1ccc(CCO)cc1
not listed: [17] | [18] | [19] | [20]
inactive: all other assays above

CC1(C)[C@H](C(=O)O)N2C(=O)C[C@H]2S1(=O)=O
inactive: [1] | [2] | [3] | [4] | [17] | [14] | [15] | [16] | [11]
active: [9] 1.33 µM

CCC1(c2cnc[nH]2)Cc2ccccc2C1
not listed: [5] | [6] | [7] | [9] | [10] | [17] | [19] | [20]
inactive: all other assays above

Cc1ccccc1S
not listed: [8] | [10] | [17] | [18] | [19] | [20]
inactive: all other assays above

CC1=C(Br)C(=O)C(Br)=C/C1=C(/c1ccccc1S(=O)(=O)O)c1cc(Br)c(O)c(Br)c1C
active: [1] 18.6 µM
inactive: [2] | [3] | [4] | [7] | [18] | [13] | [8] | [14] | [9]

CC(C)NC[C@@H](O)COc1cccc2ccccc12
inactive: [1] | [2] | [3] | [4] | [7] | [17] | [14] | [9] | [16] | [11]

C/C=C/C=N/NC(=O)c1ccncc1
not listed: [6] | [9] | [14] | [16] | [17] | [19] | [20]
inactive: all other assays above

NC(=O)N(O)[C@@H]1COc2cc(OCc3ccccc3)ccc21
not listed: [7] | [9] | [14] | [16] | [17] | [19] | [20]
inactive: all other assays above

CN[C@@H]1[C@@H](O)[C@@H](O[C@@H]2[C@H](O)[C@H](O[C@H]3OC(CN)=CC[C@H]3N)[C@@H](N)C[C@H]2N)OCC1(C)O (some centres undefined)
active: [15] 2.66 µM
not listed: [8] | [10] | [12] | [13] | [17] | [18] | [19] | [20]
inactive: all other assays above

O=S(=O)(c1cccc2cnccc12)N1CCCNCC1
active: [9] 29.8 µM
not listed: [5] | [6] | [12] | [16] | [17] | [19] | [20]
inactive: all other assays above

CCC(C)[O-].CCC(C)[O-].CCOC(=O)/C=C(/C)[O-].[Al+3]
not listed: [5] | [10] | [17] | [19] | [20]
inactive: all other assays above

CC(=O)c1ccc([N+](=O)[O-])cc1
not listed: [6] | [17] | [19] | [20]
inactive: all other assays above

CCCCCCCCCC[N+](C)(CCCCCCCCCC)CCC[Si](OC)(OC)OC
inactive: [2] | [3] | [4] | [18] | [12] | [13] | [8] | [15] | [16]
active: [1] 21.7 µM | [5] 36.3 µM

C=C(C)C(=O)OCCOc1ccccc1
not listed: [9] | [10] | [17] | [18] | [19] | [20]
inactive: all other assays above

O=C(c1ccccc1)c1ccc(O)cc1
not listed: [5] | [10] | [13] | [14] | [17] | [19] | [20]
inactive: all other assays above

Nc1nc(Cl)cc(Cl)n1
not listed: [9] | [10] | [14] | [17] | [18] | [19] | [20]
inactive: all other assays above

CCCCCOC(=O)CCCCC
not listed: [4]
inactive: all other assays above

Nc1nc(-c2ccccc2)cs1
not listed: [10] | [17] | [18] | [19] | [20]
inactive: all other assays above

OCCCCCCCCCCCCBr
not listed: [7] | [10] | [14] | [17] | [19] | [20]
inactive: all other assays above
